Laboratory results taken from the supplement of paper PMC6555819.

What was measured:
Experiment in all cases: PBM binding z-score (relative to random genomic background probes); higher = stronger binding; sequences stand for … in GC…GCGATTGACAGCGTAGAATGAAGG
[1] = tested on: RARb homodimer (NR concentration 270 nM)
In short: (§1)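 Random background probes are the reference for binding z-scores. These scores derive from regression-normalized fluorescence on custom Agilent 4×180K protein-binding microarrays incubated 1 h with ligand-free nuclear receptor dimers. Binding was detected with antibodies against each partner (one per run).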

[2] = tested on: RARg:RXRa (NR concentration 270 nM, RXRa partner concentration 90 nM)
In short: as §1

[3] = tested on: RARg homodimer (NR concentration 270 nM)
In short: as §1

[4] = tested on: RXRa DBDmut IVT, anti-RXR (DBD mutation: RXRa K156A/R161A, NR concentration 90 nM)
In short: as §1

[5] = tested on: RXRa homodimer (NR concentration 180 nM)
In short: as §1

[6] = tested on: THRa:RXRa (NR concentration 90 nM, RXRa partner concentration 90 nM)
In short: as §1

[7] = tested on: THRa homodimer (NR concentration 90 nM)
In short: as §1

[8] = tested on: VDR:RXRa (NR concentration 270 nM, RXRa partner concentration 90 nM)
In short: as §1

[9] = tested on: VDR homodimer (NR concentration 270 nM)
In short: as §1

Row | Sequence | PBM binding z-score [1] | PBM binding z-score [2] | PBM binding z-score [3] | PBM binding z-score [4] | PBM binding z-score [5] | PBM binding z-score [6] | PBM binding z-score [7] | PBM binding z-score [8] | PBM binding z-score [9]
1 | CCTGCTAGGACAATGGTCAGCTAAAGCAGCTCGC | -0.0607 | -0.421 | -0.262 | 0.179 | -0.865 | 0.0505 | -0.399 | -0.832 | -0.794
2 | ATCGAAAGGTCGTGAAGTGAGTATACAGAAAGGC | 2.17 | 3.85 | 3.56 | 1.38 | 4.35 | 2.18 | 0.0261 | 3.26 | 1.02
3 | TCGAGTAGGTTACGGGGGCATTCCGGGATGAAGA | 2.02 | 3.36 | 2.56 | 1.49 | 2.87 | 3.7 | 0.954 | 3.83 | 2.67
4 | ATATGTAGGTGAAGGGTCATTCAGGTTGGTTCGC | 3.76 | 4.77 | 3.15 | 2.06 | 5.6 | 3.55 | 1.35 | 5.46 | 4.34
5 | TCGAGTAGGTTACGGGGGCGTTCAGGGATGAAGA | 1.66 | 2.9 | 1.99 | 1.4 | 2.05 | 3.24 | 1.34 | 3.7 | 3.52
6 | CGAACTAGGTTACCAGGACAGTGAAGAGGTTGGA | 1.01 | 0.707 | 1.05 | 0.48 | 0.367 | 1.62 | 0.878 | -0.164 | 0.0565
7 | ATATGTAGGTTATGGTCATTCAGAAAGTAGGGAA | 1.22 | 1.16 | 1.22 | 0.958 | 1.32 | 1.05 | 0.5 | 0.871 | 0.656
8 | CGAACTAGGTTAAAGGACAGTGAAAGGCGACGTA | 1.34 | 1 | 1.38 | -0.1 | 0.702 | 0.788 | -0.308 | -0.216 | -0.464
9 | CCGACTGGGGCAAAGGTTACGATACTCAGTACGA | 2.03 | 3.68 | 1.78 | 0.541 | 3.62 | 1.81 | -0.139 | 1.61 | -0.301
10 | CCTAGTTGGTCAAGGTCCCACACGCTATAGGTAC | 1.27 | 0.7 | 1.19 | 0.446 | 0.433 | 0.687 | 0.94 | 0.398 | 0.734
11 | CGAACTAGGTCAAAGGACAGCGAAAGGCGACGTA | 3.05 | 4.13 | 4.72 | 1.85 | 3.19 | 2.46 | 0.406 | 1.47 | 0.311
12 | ATCTCTAGGTAAATGTTCAGTGAATCCCGAGGAT | -0.29 | 0.459 | 0.485 | -0.155 | 0.162 | 0.097 | 0.171 | -0.0606 | -0.0904
13 | CGTCCAAGGGCAGCAGGTCAGTGAAAGCGACGTG | 2.99 | 2.31 | 2.9 | 0.247 | 0.676 | 1.28 | -0.115 | 0.17 | 0.0968
14 | CCGAGTAGGGTACGAGGGGGCATTCAGTGCGAAT | 1.62 | 1.87 | 1.59 | 1.73 | 1.03 | 2.64 | 0.475 | 4.33 | 4.03
15 | AAAATGAGGTTAAGATCAGGGAAACAGAATACAT | 1.03 | 2.28 | 1.37 | 1.32 | 2.73 | 2.75 | 0.772 | 1.35 | 0.778
16 | TCATATAGGTTAAAGGTGAAAGTCGGTGTGGTAA | 2.56 | 3.92 | 1.76 | 1.94 | 5.99 | 2.62 | 0.942 | 3.02 | 0.81
17 | CATACAGGGTCCGCTAGGCCAGAGTAGGGACGGC | -0.0807 | -0.0159 | 0.424 | -0.419 | -0.247 | -0.0805 | -0.241 | -0.537 | -0.213
18 | CGAATTAGGTCACCAGGACAGTGAAGAGGTTGGA | 3.77 | 4.66 | 5.28 | 1.56 | 3.42 | 3.98 | 2.96 | 2.06 | 0.575
19 | CGAACTAGGTCAAAGGACAGTGAAAGGCGACGTA | 2.83 | 3.94 | 4.27 | 1.3 | 3.33 | 2.58 | 0.464 | 1.32 | 0.47
20 | CTATGTAGGTTAAGGGGTTCATTCAGTTTGAAAG | 1.75 | 1.88 | 1.04 | 2.79 | 2.55 | 1.92 | 0.473 | 7.62 | 7.01
21 | AGTCAAAGTTCATCAAGGTAACGTAAGATATGCT | 3.86 | 5.57 | 5.96 | 4.57 | 4.81 | 3.8 | 1.23 | 5.55 | 4.97
22 | CGACCTAGGTCACCAGGACAGTGAAGAGGTTGGA | 3.51 | 5.3 | 5.83 | 1.6 | 3.92 | 3.44 | 1.53 | 2.68 | 0.503
23 | CAAGCTAGGTCAAAGGTCAAAGTCGAGCCAACCA | 5.17 | 9.17 | 8.1 | 3.05 | 10.6 | 4.96 | 1.45 | 6.9 | 3.39
24 | TCGAGTAGGTTACGGGGACATTCAGGGATGAAGA | 1.42 | 1.26 | 1.01 | 0.561 | 1.09 | 2.77 | 1.57 | 1.27 | 1.1
25 | CTCGAAAGGTCGTGCTTAGGTGAGTATACCAAAC | 3.07 | 5.09 | 3.82 | 2.24 | 4.91 | 4.2 | 1.11 | 3.36 | 1.05
26 | ATCTGTAGGTTAGGGTCATTCAGAAAGTAGGGAA | 3.65 | 4.2 | 3.96 | 2.35 | 5.32 | 4.19 | 3.53 | 4.35 | 4.36

Row | Sequence | PBM binding z-score [1] | PBM binding z-score [2] | PBM binding z-score [3] | PBM binding z-score [4] | PBM binding z-score [5] | PBM binding z-score [6] | PBM binding z-score [7] | PBM binding z-score [8] | PBM binding z-score [9]
27 | TAGCCTAGGTCATTCAGGGGCCAGTATGGAAAGC | 3.26 | 6.2 | 4.83 | 1.72 | 2.92 | 3.67 | 0.641 | 3.13 | 1.17
28 | CGATCTAGGTCACCAGGACAGTGAAGAGGTTGGA | 3.47 | 4.36 | 5.15 | 1.35 | 3.32 | 3.44 | 2.13 | 1.76 | 0.435
29 | TCAGATAGGTAAAGGTGAAAGTCGAACGATATGA | 1.76 | 1.57 | 1.27 | 0.734 | 2.33 | 1.33 | -0.218 | 0.979 | -0.344
30 | CCAGACAGGTGAAAGGTAACTCCGTCTGGTACGC | 0.693 | 1.23 | 0.537 | -0.24 | 2.07 | 0.859 | -0.16 | 0.557 | -0.193
31 | GATACAGGGTCAAGGCCAGAGTACGCGTATTGAT | 3.46 | 5.41 | 4.92 | 2.66 | 5.69 | 3.52 | 1.35 | 4.28 | 2.91
32 | CCTACTGGGCCACGAAAGGTGATTGATTCAGTGA | 1.02 | 0.589 | 0.505 | -0.663 | 0.207 | 1.41 | -0.377 | -0.281 | -0.289
33 | ATATGTAGGTTACCGGGTCATTCAGTTTGCGCAT | 3.18 | 3.85 | 2.52 | 1.45 | 4.15 | 3.37 | 2.38 | 5.56 | 4.17
34 | CGAACTAGGTCAAAGGATAGTGAAAGGCGACGTA | 2.35 | 3.47 | 4.16 | 1.28 | 2.85 | 2.22 | 0.17 | 1.12 | 0.124
35 | ATATGGAGGTTAAGGGTCATTCAGGTTGGTTCGC | 4.46 | 5.75 | 4.13 | 2.5 | 7.76 | 3.96 | 2.38 | 6.32 | 5.63
36 | CGTCCAAGCTCAGCAGGTCAGTGAAAGCGACGTG | 1.73 | 0.644 | 1.1 | -0.071 | 0.158 | 0.642 | -0.345 | -0.352 | -0.808
37 | ATATCTAGGTTAGGGTCATTCAGAAAGTAGGGAA | 3.56 | 4.06 | 3.32 | 2.56 | 4.98 | 4.14 | 3.56 | 4.41 | 4.16
38 | CCTGCTCGGTCAATGGTCAGCTAAAGCAGCTCGC | 1.62 | 1.65 | 2.47 | 0.331 | 0.053 | -0.136 | -0.403 | -0.375 | -0.799
39 | CGTCGAAGGTCAATGCTAGGTCAGTGAAAGCATT | 5.11 | 7.62 | 6.84 | 2.5 | 5.4 | 4.28 | 1.03 | 4.47 | 1.91
40 | CCTAGTTGGTCAAGGTCACGCACGCTATAGGTAC | 4.81 | 5.21 | 5.57 | 1.94 | 5.65 | 4.06 | 4.48 | 4.45 | 3.96
41 | CGAACTAGGTCACCAGGACAGAGAAGAGGTTGGA | 3.46 | 4.58 | 5.47 | 1.79 | 3.97 | 3.37 | 1.89 | 2.04 | 0.617
42 | CGAACTAGTTCAAAGGACAGTGAAAGGCGACGTA | 1.43 | 1.25 | 1.73 | 2.02 | 0.848 | 0.426 | -0.6 | 0.0501 | 0.808
43 | AGTCAAATTTCACTAGGTAACGTAAGATTCAGCT | 0.0165 | -0.19 | 0.218 | 0.395 | -0.206 | 0.638 | 0.471 | 0.337 | 0.31
44 | CCGAGTAGGTTACGAGGGGGCATTCAGTGCGAAT | 2.12 | 3.18 | 2.54 | 1.15 | 2.18 | 3.83 | 0.272 | 5.35 | 3.79
45 | TCGGGTAGGTTACGGGGGCATTCAGGGATGAAGA | 3.18 | 4.23 | 4.1 | 3.04 | 3.43 | 4.32 | 3.14 | 4.77 | 4.85
46 | CTATGTAGGTTAAGGCGGTCATTCAGTTTGAAAG | 1.65 | 1.31 | 1.44 | 0.518 | 0.704 | 0.878 | -0.0284 | 3.84 | 0.465
47 | CTAACTAGGTCACCGGAAGGTCAAAGTCCGCATG | 5.66 | 8.24 | 7.39 | 2.16 | 6.18 | 4.48 | 2.98 | 6.08 | 2.9
48 | CCGAGTAGGTTACGAGGGGGCAATCAGTGCGAAT | 2.19 | 3.42 | 2.54 | 1.02 | 2.13 | 3.65 | 0.431 | 4.72 | 2.8
49 | CGAACTTGGTCACCAGGACAGTGAAGAGGTTGGA | 1.06 | 0.959 | 1.47 | -0.0208 | 0.727 | 1.63 | 0.644 | 0.809 | -0.0725
50 | CCGAGTAGGTTACGAGGGGGCATTGAGTGCGAAT | 1.96 | 3.29 | 2.3 | 1.46 | 2.21 | 3.98 | 0.378 | 6.16 | 3.76
51 | TAGAGTAGGTTACGGGGGCATTCAGGGATGAAGA | 2.5 | 3.43 | 2.77 | 2.08 | 3.21 | 3.99 | 1.75 | 4.09 | 3.81
